# Structures can show the parent of a compound that is named as a salt. Out of some 5,300 compounds screened, about 130 (2.5%) showed an effect of 50% or more. The sample holds strong results, similar compounds and a random draw of the others, so the mix is not that of the screen.
# Test system: M. mycetomatis strain mm55
# Conditions: primary screen, metabolic activity vs growth control; 96 h, 2 µM; inhibitor
row,Compound,% viability [%]
1,"COc1ccc(C2Sc3ccccc3N(CCN(C)C)C(=O)C2OC(C)=O)cc1 (stereo not drawn) [ONC0005348, diltiazem hydrochloride]",61.39
2,"N#Cc1ccc(N2NC3=C(CCc4cc(C(=O)O)ccc43)[C@@H]2C2CCCC2)cc1Cl [ONC0002131, pf03882845]",78.15
3,"CC[C@@H]1C(=O)N(C)c2cnc(Nc3ccc(C(=O)NC4CCN(C)CC4)cc3OC)nc2N1C1CCCC1 [ONC0004589, bi 2536]",63.71
4,"NCC(=O)CCC(=O)O [ONC0004291, aminolevulinic acid hydrochloride]",48.43
5,"Cc1coc2c1C(=O)C(=O)c1c-2ccc2c1CCCC2(C)C [ONC0005254, tanshinone iia tanshinone b]",103.2
6,"C[N+]1(C)CCC(=C(c2ccccc2)c2ccccc2)CC1 [ONC0004508, diphemanil methylsulfate]",48.99
7,"CC(=O)[C@@]12OC(C)(c3ccccc3)O[C@@H]1C[C@H]1[C@@H]3CCC4=CC(=O)CC[C@]4(C)[C@H]3CC[C@@]12C (stereo partly drawn) [ONC0002369, algestoneacetophenide]",99.76
8,"Nc1ncnc2c1ncn2[C@H]1O[C@@H](C(=O)N2CCN(CC(=O)Nc3cccc4c3CNC4=O)CC2)[C@H](O)[C@@H]1O [ONC0001619, eb47]",55.83
9,"Cl.O=C(c1ccc(-c2ccc(Cl)cc2)o1)N(Cc1ccccn1)c1ccc(N2CCNCC2)cc1 [ONC0002178, mk2in1 hydrochloride]",65.24
10,"NS(=O)(=O)NCCNc1nonc1C(=NO)Nc1ccc(F)c(Br)c1 [ONC0005250, epacadostat incb024360]",130.3
11,"C=C1NCC[C@@H](C(=O)O)N1 [ONC0005375, ectoinezwitterion]",125.4
12,"NC(=O)c1nc[nH]c1O [ONC0003682, 5hydroxy1himidazole4carboxamide]",60.3
13,"O=C(Nc1cccc(Cl)c1)c1ccccn1 [ONC0004653, vu 0364770]",68.57
14,"CC(C)N[C@@H]1CCn2c(=O)[nH]c3cccc(c32)[C@H]1O [ONC0001941, zilpaterolhcl]",67.69
15,"COc1cc2c(NC3CCN(C)CC3)nc(N3CCCN(C)CC3)nc2cc1OCCOCCN(C)C [ONC0002054, unc0321]",65.32
16,"O=C(NC1CCN(Cc2ccccc2)CC1)c1ccc(I)cc1 [ONC0003079, 4ibp]",71.08
17,"CO[C@@H](C(=O)N1Cc2n[nH]c(NC(=O)c3ccc(N4CCN(C)CC4)cc3)c2C1)c1ccccc1 [ONC0004749, danusertib pha739358]",112.5
18,Oc1c(Br)cc(Br)c2cccnc12 [Broxyquinoline],5.699
19,"c1cnc2cc3c(cc2n1)C1CNCC3C1 [ONC0004813, varenicline tartrate]",83.4
20,"C#C[C@]1(O)CCC2C3CCC4=C(CCC(=O)C4)C3CC[C@@]21C (stereo partly drawn) [ONC0000393, norethynodrel]",78.62

row,Compound,% viability [%]
1,"O=C(CC1CC(c2ccc(F)cc2F)=NO1)N1CCOCC1 (stereo not drawn) [ONC0000237, cpsi1306]",89.07
2,"CC(=O)OC1[C@@H](N2CC[N+](C)(C)CC2)C[C@H]2[C@@H]3CC[C@H]4C[C@H](OC(C)=O)[C@@H](N5CC[N+](C)(C)CC5)C[C@]4(C)[C@H]3CC[C@]12C (stereo partly drawn) [ONC0001992, pipecuronium]",103.5
3,"CCS(=O)(=O)N(C)[C@@H]1c2cc(C#N)ccc2OC(C)(C)[C@H]1O.CCS(=O)(=O)N(C)[C@H]1c2cc(C#N)ccc2OC(C)(C)[C@@H]1O [ONC0001571, chromanol]",78.85
4,"CC1(C)Oc2ccc(C#N)cc2[C@@H](OC2=CC(=O)CC2)[C@@H]1O [ONC0003452, pco 400]",40.31
5,"Nc1ncn([C@H]2C[C@H](O)[C@@H](CO)O2)c(=O)n1 [ONC0003115, decitabine]",79.17
6,"NCCNc1ccc(NCCN)c2c1C(=O)c1ccncc1C2=O.O=C(O)/C=C\C(=O)O.O=C(O)/C=C\C(=O)O [ONC0000916, pixantrone dimaleate]",85.22
7,"N=C(N)N=Nc1ccc(NNC(=N)S)cc1 [ONC0002980, ambazone]",75.31
8,"c1ccc2sc(N3CCN(Cc4ccc5c(c4)OCO5)CC3)nc2c1 [ONC0000161, 214piperonylpiperazinylbenzothiazole]",77.89
9,"COC(=O)[C@H]1[C@@H](C)[C@@H](OC)C=CO[C@@]2(C)Oc3c(C)c(O)c4c(O)c(cc(O)c4c3C2=O)NC(=O)/C(C)=C\C=C/[C@@H](C)[C@@H](O)[C@@H](C)[C@H](O)[C@@H]1C [ONC0003453, rifamycin sv sodium salt]",53.39
10,"COCCNC(=O)COc1ccc(OCCNC[C@H](O)COc2ccccc2)cc1 [ONC0001450, zd7114]",94.55
11,"O=C(Nc1ccc(C(O)(C(F)(F)F)C(F)(F)F)cc1)c1ccc(C(F)(F)F)cc1 [ONC0000412, sr1078]",46.34
12,"Cc1c(N)nc([C@H](CC(N)=O)NC[C@H](N)C(N)=O)nc1C(=O)N[C@H](C(=O)N[C@H](C)[C@@H](O)[C@H](C)C(=O)N[C@H](C(=O)NCCc1nc(-c2nc(C(=O)NCCC[S+](C)C)cs2)cs1)[C@@H](C)O)[C@@H](O[C@@H]1O[C@@H](CO)[C@@H](O)[C@H](O)[C@@H]1O[C@H]1O[C@H](CO)[C@@H](O)[C@H](OC(N)=O)[C@@H]1O)c1c[nH]cn1 [ONC0004316, bleomycin sulfate]",4.137
13,"CC(=O)NC1[C@@H](O)OC(CO)[C@@H](O)[C@H]1O (stereo partly drawn) [ONC0002960, nacetylmannosamine]",104.5
14,"O=c1ccc2c(OCCCCOc3ccccc3)c3ccoc3cc2o1 [ONC0000770, pap1]",62.21
15,"CC1C[C@H]2[C@@H]3CCC4=CC(=O)C=C[C@]4(C)[C@@]3(Cl)[C@@H](O)C[C@]2(C)[C@@]1(O)C(=O)CO (stereo partly drawn) [ONC0000301, beclomethasone]",73.26
16,"CC(=O)OCC(=O)[C@@]1(O)[C@@H](C)CC2C3CCC4=CC(=O)C=C[C@]4(C)[C@@]3(F)[C@@H](O)C[C@@]21C (stereo partly drawn) [ONC0004050, betamethasone acetate]",111.9
17,"COc1cccc2c1C(=O)c1c(O)c3c(c(O)c1C2=O)C[C@@](O)(C(=O)CO)C[C@@H]3O[C@H]1C[C@H](N)[C@@H](O)[C@H](C)O1 [ONC0004636, epirubicin hydrochloride]",92.65
18,"CC(C)(S)C(=O)N[C@@H](CS)C(=O)O [ONC0003276, bucillamine]",45.36
19,"C/C(O)=C(\C#N)C(=O)Nc1ccc(C(F)(F)F)cc1 [ONC0000878, teriflunomide]",64.9

# From publication PMC12670160, “A drug-repurposing screen of FDA- and EMA-approved drugs identifies two NF-κB inhibitors active against eumycetoma” (Journal of Antimicrobial Chemotherapy, 2025)
